Data on ten compounds can be found in PubChem BioAssay (NCI).

The panel holds about 83,000 compounds, 20% with a hit somewhere; the sample as a whole holds those more often.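 For each line, cells grew in 96-well plates with the test compound present at a single concentration for 48 hours.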 A number with no mark means an inactive call. Calls of active or inactive are those of the source. The calls were made as follows: active = growth percent below 10; inactive = the rest.

Among the test systems are DU-145 prostate; K-562 leukemia; MALME-3M melanoma; MDA-MB-231 breast; RXF 393 renal; SF-268 CNS; SF-295 CNS; SF-539 CNS; UACC-257 melanoma; M14 melanoma.
Holding throughout (assay): NCI-60 one-dose screen, 48 h (100 = growth as untreated, 0 = no growth, -100 = all killed)
Holding throughout (conditions): 10 µM unless noted

Take `N#C/C(=C\c1ccc(Br)cc1)n1nnc2ccc(F)cc21`: the growth is 15.3% in the assay with DU-145 prostate; 3.46% (active) in the assay on K-562 leukemia; -22.6% (active) in the assay with MALME-3M melanoma; -11.4% (active) in the assay with MDA-MB-231 breast; -41% (active) with RXF 393 renal; 42.5% with SF-268 CNS. Further, the growth was 44% in the assay on SF-295 CNS, -24.3% (active) in the assay with SF-539 CNS, 6.2% (active) with UACC-257 melanoma and -42.3% (active) with M14 melanoma.

Regarding `CCOC(=O)C(=Cc1cccc(Cl)c1)C(=O)OCC`, the growth in the assay with DU-145 prostate is 28%; in the assay with K-562 leukemia, -11.1% (active); with MALME-3M melanoma, -27.5% (active); in the assay with MDA-MB-231 breast, 1.37% (active); in the assay on RXF 393 renal, -27.8% (active); in the assay on SF-268 CNS it was 26.4%. For the same compound, the growth in the assay with SF-295 CNS was 77.2%; with SF-539 CNS it was 9.28% (active); in the assay with UACC-257 melanoma, 26.1%; in the assay with M14 melanoma it was 11.9%.

For `CC(C)c1ccc(NC(=O)Nc2ccc(NC(=O)CCCC(=O)NOCc3ccccc3)cc2)cc1`, the growth with DU-145 prostate is 94.3%; in the assay with K-562 leukemia, 83.4%; in the assay on MALME-3M melanoma it was 82.8%; in the assay with MDA-MB-231 breast, 93.9%; in the assay on RXF 393 renal it was 109%; in the assay on SF-268 CNS, 95.9%. In addition, the growth with SF-295 CNS was 91.2%; in the assay on SF-539 CNS, 75.1%; in the assay on UACC-257 melanoma, 86.5%; with M14 melanoma, 97.3%.

In the case of `O=c1c2cc(-c3ccccc3)sc2nc2sc(-c3ccccc3)nn12`, the growth with DU-145 prostate was 103%; in the assay with K-562 leukemia, 93.8%; with MALME-3M melanoma, 94.1%; in the assay with MDA-MB-231 breast, 110%; with RXF 393 renal, 93.2%; with SF-268 CNS, 100%. The growth with SF-295 CNS is 98.8%; with SF-539 CNS, 107%; with UACC-257 melanoma it was 90.9%; with M14 melanoma, 97.9%.

As to `C#CCOc1ccc2ncnc(Nc3ccc(NC(=O)CCl)cc3)c2c1`, the growth with DU-145 prostate was 18.1%; with K-562 leukemia, 0.218% (active); in the assay on MALME-3M melanoma, -74.5% (active); with MDA-MB-231 breast, -0.398% (active); in the assay with RXF 393 renal, -59.9% (active); in the assay with SF-268 CNS, -7.47% (active). Further, the growth is 60.6% with SF-295 CNS, -81.8% (active) in the assay on SF-539 CNS, 38.8% with UACC-257 melanoma and 4.03% (active) in the assay on M14 melanoma.

Consider `CC(C)(C)n1cc(-c2ccnc(NCCCNS(=O)(=O)c3ccc(F)cc3)c2)c(-c2cccc(F)c2)n1`, for which the growth was 77.7% in the assay with DU-145 prostate; 18.1% in the assay with K-562 leukemia; 85.4% in the assay on MALME-3M melanoma; 75.6% in the assay with MDA-MB-231 breast; 68% with RXF 393 renal; 74.3% in the assay on SF-268 CNS. Besides, the growth in the assay with SF-295 CNS was 74%; in the assay with SF-539 CNS, 68.7%; in the assay on UACC-257 melanoma it was 89.2%; with M14 melanoma it was 53.8%.

Take `O=S(=O)(NCCNc1cc(-c2c(-c3cccc(O)c3)nc3sccn23)ccn1)c1ccc(C(F)(F)F)cc1`: the growth was 43.1% in the assay with DU-145 prostate; 22.8% in the assay with K-562 leukemia; 57.8% in the assay on MALME-3M melanoma; 53.2% with MDA-MB-231 breast; 42.1% with RXF 393 renal; 34.9% in the assay on SF-268 CNS. In addition, the growth in the assay on SF-295 CNS was 31.2%; in the assay with SF-539 CNS, 62.3%; in the assay with UACC-257 melanoma, 51.8%; in the assay on M14 melanoma it was 36.9%.

On to `COC(=O)c1c2c(c(C)[n+]([O-])c1C)C(=O)C=C(NCc1ccc(Br)cc1)C2=O`, for which the growth with DU-145 prostate is -87.7% (active); in the assay on K-562 leukemia, 2.51% (active); in the assay on MALME-3M melanoma, -97.9% (active); in the assay on MDA-MB-231 breast it was -4.67% (active); in the assay on RXF 393 renal it was -46.1% (active); with SF-268 CNS it was -43.7% (active). In addition, the growth in the assay on SF-295 CNS is -97.9% (active); with SF-539 CNS, -86.8% (active); with UACC-257 melanoma, -80.6% (active); in the assay with M14 melanoma, -83.9% (active).

Consider `O=C1c2c(c3c4ccccc4[nH]c3c3ccc4ccccc4c23)C(=O)N1CCN1CCCCC1`, for which the growth in the assay on DU-145 prostate is 26.2%; in the assay on K-562 leukemia it was -7.75% (active); in the assay on MALME-3M melanoma, 73.9%; with MDA-MB-231 breast, 75.7%; in the assay on RXF 393 renal it was 65.7%; in the assay with SF-268 CNS, 39.6%. Moreover, the growth is 30.4% in the assay on SF-295 CNS, 46.3% with SF-539 CNS, 85.4% with UACC-257 melanoma and 30.2% in the assay with M14 melanoma.

Take `COc1ccccc1Nc1nc2c(s1)C1=CC[C@H]3[C@@H]4CC[C@H]([C@H](C)CCCC(C)C)[C@@]4(C)CC[C@@H]3[C@@]1(C)CC2`: the growth with DU-145 prostate is 103%; in the assay on K-562 leukemia it was 102%; in the assay on MALME-3M melanoma, 101%; in the assay on MDA-MB-231 breast it was 103%; in the assay on RXF 393 renal, 117%; in the assay on SF-268 CNS, 102%. In addition, the growth in the assay with SF-295 CNS was 108%; in the assay with SF-539 CNS, 104%; in the assay with UACC-257 melanoma, 110%; in the assay on M14 melanoma it was 101%.
